Among all 420,000 compounds or so, about 64,000 (15%) were called active. Roughly 27% stayed inconclusive and do not appear here. The call rests on the fitted dose curve; in most records, active means well fitted inhibition curve with a large enough effect; inconclusive means small, poorly fitted or top-dose-only effect; inactive means flat fitted curve, though single readings scatter. The list is a sample of the results. Where a call stands in place of a potency, no number is given.
Assay: qHTS for Inhibitors of human tyrosyl-DNA phosphodiesterase 1 (TDP1): qHTS in cells in absence of CPT; further: nearly all actives have a fitted effect of over 55% in size
Settings: DT40 Tdp1-/- hTDP1 cells, no CPT, ATP luminescence, 48 h; activity change, negative = growth inhibition: at 46.2 µM (top of the series)
Procedure, shortened: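 No-CPT arm: Tdp1-/-;hTDP1 DT40 cells (400/well) plus compounds, incubated ≥48 hr at 37 °C. Readout CellTiter-Glo luminescence.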
In the case of `CCOCCCNC(=O)C(=O)NCCCOCC`, the Potency is reported as “inactive”. For `O=C(CN1CCN(S(=O)(=O)c2cc(Cl)ccc2Cl)CC1)c1ccc(O)c(O)c1`, the Potency was 2.59 µM (active). For `COc1ccc(F)c(CN2CCC3(CCC(CNC(=O)c4ccn(C)n4)O3)CC2)c1` (centres undefined), the Potency was “inactive”. For `COc1cccc(CNC(=O)c2cc(=O)[nH]c3ccc(S(=O)(=O)N4CCCCC4)cc23)c1`, the Potency was “inactive”. For `O=C(Nc1ccc(Cl)cc1)c1cc2nc(C3CC3)cc(C(F)(F)F)n2n1`, the Potency was “inactive”. For `Cc1cc(-c2ccc(C)c(S(=O)(=O)N3c4ccccc4CC3C)c2)on1` (centres undefined), the Potency was 23.1 µM (active). With `Cc1ccccc1C(=O)O` the Potency was “inactive”. With `CCCCN(C)CCNC(=O)C1CCCN(S(=O)(=O)c2cccc3nsnc23)C1` (centres undefined) the Potency was “inactive”. In the case of `CCOC(=O)c1cc(S(=O)(=O)NCCc2ccc(OC)c(OC)c2)cn1C`, the Potency is reported as “inactive”. With `O=C(O)C(CCc1ccccn1)c1ccccc1` (centres undefined) the Potency was “inactive”. For `Cc1ccnc(NS(=O)(=O)c2ccc(NC(=O)c3ccc(S(=O)(=O)N(C)C)cc3)cc2)n1`, the Potency was “inactive”. With `CCCC1CCC(=NNC(=S)NCCc2ccccc2)CC1` (centres undefined) the Potency was 7.31 µM (active). For `COc1ccc(C)cc1NC(=O)CSc1nnc(CC(=O)Nc2ccccc2F)n1C`, the Potency was “inactive”. In the case of `CCOC(=O)c1ccccc1OC(=O)Oc1ccccc1C(=O)OCC`, the Potency is reported as “inactive”. In the case of `Cc1cc(C)n(-c2c(F)c(F)c(COC(=O)c3ccccc3)c(F)c2F)n1`, the Potency is reported as “inactive”. In the case of `CC(C)[C@H]1CC[C@@H](C)C[C@H]1O`, the Potency is reported as “inactive”. For `Cc1ccccc1Nc1c([N+](=O)[O-])ccc2nonc12`, the Potency was “inactive”. In the case of `CCc1cccc(NC(=O)CCC(=O)O)c1`, the Potency is reported as “inactive”. For `O=c1onc(-c2cccs2)n1Cc1ccccc1`, the Potency was “inactive”. In the case of `COc1ccc(C(=O)Nc2sc(C)c(C)c2CN2CCOCC2)cc1`, the Potency is reported as 23.1 µM (active). In the case of `CCOC(=O)CNC(=O)CSc1ccc2nnc(-c3cccnc3)n2n1`, the Potency is reported as “inactive”. With `CCOc1ccc(N2C(=O)CC(N(O)c3ccccc3)C2=O)cc1` (centres undefined) the Potency was “inactive”. In the case of `O=C(Cn1ncc2c3ccccc3n(Cc3ccccc3)c2c1=O)NCc1ccccn1`, the Potency is reported as “inactive”. For `O=C(CCc1ccccc1)Nc1cccc(-c2nnc(-c3ccco3)o2)c1`, the Potency was 16.4 µM (active). In the case of `CC(=O)NC1CCN(CC(=O)Nc2nccs2)CC1`, the Potency is reported as “inactive”. With `COc1ccc(CNC(=O)[C@@H]2CC=C[C@@H]3CCN(C4CC4)C(=O)[C@@H]32)cc1` the Potency was “inactive”. For `CN(CCOc1ccc(CC2SC(=O)NC2=O)cc1)c1ccccn1` (centres undefined), the Potency was “inactive”. In the case of `O=C(NCc1cccs1)c1ccc(CS(=O)Cc2ccccc2Cl)o1` (centres undefined), the Potency is reported as “inactive”. For `CC1CCN(C(=O)c2ccc(S(=O)(=O)Cc3cc(F)ccc3F)c([N+](=O)[O-])c2)CC1`, the Potency was 16.4 µM (active). In the case of `O=C(CCSCCc1ccccn1)Nc1nccs1`, the Potency is reported as “inactive”. For `CCOc1ncccc1C(=O)NCCc1ccc(OC)cc1`, the Potency was 20.6 µM (active). In the case of `O=C(Cc1ccccc1)NNC1CC(=O)N(c2ccc(Br)cc2)C1=O` (centres undefined), the Potency is reported as “inactive”. In the case of `O=S(=O)(c1cccc(-c2cn3ccccc3n2)c1)N1CCCC1`, the Potency is reported as “inactive”. With `COC(=O)c1ccc(CNC(=O)Cn2cc(C)c(=O)[nH]c2=O)cc1` the Potency was “inactive”. With `Cc1ccsc1-c1cc(C(=O)O)c2c(ccc3ccccc32)n1` the Potency was “inactive”. In the case of `COc1ccc(NC(=O)CN(C)C(=O)c2ccc(COc3ccccc3)o2)cc1`, the Potency is reported as “inactive”. For `CC(=O)c1c(C)[nH]c(C(=O)CN2C(=O)NC(C)(C)C2=O)c1C`, the Potency was “inactive”. For `Cc1ccc(C(=O)OC2=CC(=O)CC(C)(C)C2)cc1`, the Potency was “inactive”. In the case of `CCN(CC)C(=O)CS(=O)CC(=O)Nc1cc(OCCOC)c(Cl)cc1Cl` (centres undefined), the Potency is reported as “inactive”. For `O=C(Nc1cccn(Cc2c(Cl)cccc2Cl)c1=O)c1ccc(Cl)cc1`, the Potency was “inactive”. In the case of `Cc1c(Cl)c([N+](=O)[O-])nn1Cc1ccc(C(=O)N/N=C\c2cc(Cl)ccc2O)o1`, the Potency is reported as 4.61 µM (active). With `Cc1cc(C)cc(NC(=O)CSc2nc3nccnc3c(=O)n2CCc2c[nH]c3ccccc23)c1` the Potency was 7.31 µM (active). With `COc1ccc(-c2cc(NC(C)=O)c3ncc(-c4cc(OC)c(OC)c(OC)c4)n3c2)cn1` the Potency was 2.91 µM (active). With `Cc1cc(C)c(C#N)c(SCC(=O)Nc2ccccc2)n1` the Potency was “inactive”. For `O=C(c1ccc2c(c1)N(Cc1ccccc1)C(=O)c1ccccc1S2(=O)=O)N1CCC(Cc2ccccc2)CC1`, the Potency was 5.8 µM (active). For `O=C(c1nnc(-c2ccc(Cl)cc2)o1)C1CCCC1`, the Potency was “inactive”. For `CCOc1ccc(/C(O)=C2\C(=O)C(=O)N(c3ccc(OC)cc3)C2c2ccccc2[N+](=O)[O-])cc1` (centres undefined), the Potency was “inactive”. With `CC(OC(=O)/C=C/c1ccccc1)C(=O)NC1CCCCC1C` (centres undefined) the Potency was “inactive”. For `Cn1cccc1/C=C1\SC(=S)N(NC(=O)c2ccc(Cl)cc2)C1=O`, the Potency was “inactive”. For `CCOC(=O)C1CCCN(C(=O)Cn2ncc3c(C)n(Cc4ccc(F)cc4)c(C)c3c2=O)C1` (centres undefined), the Potency was 16.4 µM (active). With `O=C(CN1CCN(C2CCCCC2)CC1)Nc1ccccc1N1CCCCC1` the Potency was 22.4 µM (active). In the case of `Cc1c(C)n2c(SCC(=O)N3CCCC3)nnc2[nH]c1=O`, the Potency is reported as “inactive”. With `Cn1cccc1C1(C(F)(F)F)NCCNC1=O` (centres undefined) the Potency was “inactive”. For `CCC(=O)N(Cc1cc2cc(OC)ccc2[nH]c1=O)c1ccccc1C`, the Potency was “inactive”. In the case of `COc1cc(CN(C(=O)c2ccccc2Br)c2ccccn2)cc(OC)c1OC`, the Potency is reported as 13 µM (active). With `CN(c1ccc(O)cc1)c1nc(-c2cccnc2)cs1` the Potency was “inactive”. In the case of `CC(=O)N1CCc2cc(Br)cc(S(=O)(=O)CCC(=O)Nc3c(C)n(C)n(-c4ccccc4)c3=O)c21`, the Potency is reported as “inactive”. For `Cc1nn(C)c(C)c1S(=O)(=O)N1CCC(CO)(Cc2ccc(Cl)cc2)CC1`, the Potency was 16.4 µM (active). In the case of `CN1CCN(S(=O)(=O)c2cccc(C(=O)O)c2)CC1`, the Potency is reported as “inactive”. In the case of `Nc1ccccc1N`, the Potency is reported as 7.7 µM (active). For `CCn1c(=S)[nH]c2cc(S(=O)(=O)N3CCOCC3)ccc21`, the Potency was “inactive”. For `COc1cccc(-n2c(=O)c3c(C)c(C(=O)N(C)C)sc3n(CC(=O)NCCc3ccc(OC)c(OC)c3)c2=O)c1`, the Potency was “inactive”. In the case of `COc1ccc(Cl)cc1C(=O)NCC#N`, the Potency is reported as “inactive”. With `CCCCCc1nnc(NC(=O)c2ccc(=O)n(C)n2)s1` the Potency was “inactive”. In the case of `COc1ccc(CN2C(=O)C(CC(=O)NC3CCCCC3)CC(C(=O)N3CCOCC3)=C2C)cc1` (centres undefined), the Potency is reported as “inactive”. With `COC(=O)[C@]1(CC(C)C)N[C@H](c2ccc(SC3CCCCC3)cc2)[C@@H]2C(=O)N(C)C(=O)[C@@H]21` the Potency was 23.1 µM (active). With `COc1ccccc1NC(=O)c1cc(N2C(=O)C3C4CCC(C4)C3C2=O)ccc1Cl` (centres undefined) the Potency was “inactive”. For `Cc1cc(C)c(-c2csc(NC(=O)CCCc3nc4ccccc4c(=O)[nH]3)n2)c(C)c1`, the Potency was 8.2 µM (active). With `O=C1CCCN1CCCNc1ncnc2c1[nH]c1ccccc12` the Potency was “inactive”. With `Cc1ccccc1NC(=O)Nc1ccccc1N1CCCCC1` the Potency was 23.1 µM (active). In the case of `Cc1nc([N+](=O)[O-])cn1CC(=O)Nc1ccc2c(c1)OCO2`, the Potency is reported as “inactive”. For `CC1(C)Cc2ccccc2-c2c[nH]c(=O)n21`, the Potency was “inactive”. In the case of `COCCCNC(=O)Cn1cc(/C=C(\C#N)C(=O)N2CCN(c3ccccc3)CC2)c2ccccc21`, the Potency is reported as “inactive”. With `Cc1cccc(NC(=O)c2cccc(C(F)(F)F)c2)c1` the Potency was “inactive”. For `Cc1ccc(S(=O)(=O)N(CC(=O)N2CCc3ccccc3C2)c2cccc(Cl)c2)cc1`, the Potency was 20.6 µM (active). In the case of `COC(=O)c1ccc(C2CC(=O)Nc3cc(OC)c(OC)cc32)cc1` (centres undefined), the Potency is reported as “inactive”. In the case of `CC1=NC2(CCCc3c2no[n+]3[O-])N(O)C1(C)C` (centres undefined), the Potency is reported as “inactive”. For `Cc1ccc(-c2nn(CCC(=O)Nc3ccc(Cl)c(Cl)c3)c(=O)c3ccccc23)cc1`, the Potency was 23.1 µM (active). With `O=C(NC(=S)Nc1ncccn1)c1ccccc1Br` the Potency was “inactive”. In the case of `COC(=O)[C@@H]1CC(O)CN1C(=O)C12CC3CC(CC(C3)C1)C2` (some centres undefined), the Potency is reported as “inactive”. For `COc1ncc2nc(-c3ccc(Cl)cc3)c(=O)n(C)c2n1`, the Potency was “inactive”. For `CCOC(=O)C1CCC(CN(Cc2ccc(OC)cc2)S(=O)(=O)c2ccc(F)c(C(=O)Nc3cc(C)ccc3C)c2)CC1` (centres undefined), the Potency was “inactive”. In the case of `CCOc1ccc(N(CC(=O)NCC2CCCO2)S(=O)(=O)c2ccc(C)cc2)cc1` (centres undefined), the Potency is reported as “inactive”. In the case of `CCOc1ccc(-n2c(O)c(/C=N/c3ccnn3Cc3ccncc3)c3ccccc3c2=O)cc1`, the Potency is reported as “inactive”. With `CCc1nc2ccc(C(=O)NC3CCN(Cc4ccccc4)CC3)cn2c1N(C)CCN1CCOCC1` the Potency was “inactive”. With `CCN1CCC2(CCN(Cc3cn[nH]c3-c3ccc(OC)c(F)c3)C2)C1` (centres undefined) the Potency was “inactive”. For `O=C(Cn1c(-c2cncs2)nc2ccccc21)NC1CCCC1`, the Potency was “inactive”. With `CCCCn1c(N)c(N(CC)C(=O)c2ccccc2C(F)(F)F)c(=O)[nH]c1=O` the Potency was “inactive”. For `COc1ccccc1N1CCN(C(=O)c2cc(=O)c3cc(C)cc(C)c3o2)CC1`, the Potency was 0.0082 µM (active). For `O=C(N/N=C/c1ccco1)c1ccc(NC(=O)C2CC2)cc1`, the Potency was “inactive”. With `Fc1cccc2ncnc(OCc3ccccc3)c12` the Potency was “inactive”. For `CCOC(=O)c1sc(N)c(C#N)c1COC(=O)C1=COCCO1`, the Potency was “inactive”. In the case of `Cc1ccccc1OCC(=O)NCC(=O)OCC(=O)c1ccc2ccccc2c1`, the Potency is reported as “inactive”. With `COc1ccc(-c2nc3cc([N+](=O)[O-])ccc3o2)cc1OC` the Potency was “inactive”. With `Cc1ccc(S(=O)(=O)Nc2nc3ccccc3s2)cc1[N+](=O)[O-]` the Potency was “inactive”. For `COc1cc(OC)cc(C(=O)NCCc2csc3nc(-c4ccccc4F)nn23)c1`, the Potency was “inactive”. For `COc1ccc(-n2nc3c(c2NC(=O)c2ccc(N4C(=O)CCC4=O)cc2)CSC3)cc1`, the Potency was “inactive”. In the case of `CCc1ccccc1NC(=S)Nc1cc(OC)c(NC(=O)C(C)C)cc1OC`, the Potency is reported as “inactive”. With `O=C1CCN(CCCc2ccccc2)CCN1CCO` the Potency was “inactive”. In the case of `Cc1cc(=O)n2nc(N3CCCC(C(=O)NCc4ccc(Cl)cc4)C3)sc2n1` (centres undefined), the Potency is reported as “inactive”. For `O=C(O)c1cccc(NC(=S)N/N=C/c2c[nH]c3ccccc23)c1`, the Potency was “inactive”. In the case of `O=C(CN1CCOC1=O)N1CCCC(Nc2ccc(F)c(F)c2)C1` (centres undefined), the Potency is reported as “inactive”. With `CC(=O)c1cccc(NC(=S)N2CCCC2)c1` the Potency was “inactive”. With `Cc1cc(OC(=O)c2ccc(Cl)cc2)cc(=O)n1C` the Potency was “inactive”.

— PubChem BioAssay AID686978 (National Center for Advancing Translational Sciences (NCATS), 2013)
Potency means the concentration at half of the fitted maximal effect.
